Assay results from PubChem BioAssay (Tox21).
Results filed as inconclusive are left out. Where a call stands in place of a potency, no number is given. Unmarked numbers belong to inactive results. Calls of active or inactive are those of the source. Unless noted, calls follow the shape of the dose curve; as a rule, active = well fitted curve in the direction sought with a large enough effect in the repeat runs; inconclusive = weak or mixed curves; inactive = no such curve, though single readings can be large; an effect the other way counts as inactive or inconclusive.

Columns and labels:
[1] = qHTS assay to identify small molecule antagonists of the retinoid acid receptor (RAR) signaling pathway - cell viability counter screen (AID 1159551); also: nearly all actives have a fitted effect of over 35% in size
Procedure, shortened: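 Seed C3RL4 cells; next day add compound, then retinol to 1 uM final; incubate 6 h at 37 C; add CellTiter-Glo; read luminescence after 30 min at RT.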

[2] = qHTS assay to identify small molecule antagonists of the retinoic acid receptor (RAR) signaling pathway (AID 1159552; also: nearly all actives have a fitted effect of over 50% in size; also: potency is read from the fitted curve at half-maximal effect)
Procedure, shortened: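 Retinol signaling pathway inhibitors screened in C3RL4 RARE-luciferase reporter cells seeded overnight at 37 C, then compounds added with 1 uM (final) retinol as pathway substrate. After 6 hr at 37 C, luciferase luminescence read after 30 min at room temperature.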

[3] = qHTS assay to identify small molecule antagonists of the estrogen related receptor (ERR) signaling pathway from Tox21 library - cell viability counter screen (AID 1224834); also: nearly all actives have a fitted effect of over 30% in size; also: potency is read from the fitted curve at half-maximal effect
Procedure, shortened: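 CellTiter-Fluor fluorescence measured; ERR cells; 17.5 h compound incubation at 37 C; 30 min reagent step.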

[4] = target: Luciferin 4-monooxygenase (Photinus pyralis) (UniProt P08659); assay: qHTS assay to identify small molecule inhibitors of firefly luciferase (AID 1224835); also: nearly all actives have a fitted effect of over 25% in size; also: potency is read from the fitted curve at half-maximal effect
Chain of Luciferin 4-monooxygenase (Photinus pyralis) (P08659 whole entry, looked up): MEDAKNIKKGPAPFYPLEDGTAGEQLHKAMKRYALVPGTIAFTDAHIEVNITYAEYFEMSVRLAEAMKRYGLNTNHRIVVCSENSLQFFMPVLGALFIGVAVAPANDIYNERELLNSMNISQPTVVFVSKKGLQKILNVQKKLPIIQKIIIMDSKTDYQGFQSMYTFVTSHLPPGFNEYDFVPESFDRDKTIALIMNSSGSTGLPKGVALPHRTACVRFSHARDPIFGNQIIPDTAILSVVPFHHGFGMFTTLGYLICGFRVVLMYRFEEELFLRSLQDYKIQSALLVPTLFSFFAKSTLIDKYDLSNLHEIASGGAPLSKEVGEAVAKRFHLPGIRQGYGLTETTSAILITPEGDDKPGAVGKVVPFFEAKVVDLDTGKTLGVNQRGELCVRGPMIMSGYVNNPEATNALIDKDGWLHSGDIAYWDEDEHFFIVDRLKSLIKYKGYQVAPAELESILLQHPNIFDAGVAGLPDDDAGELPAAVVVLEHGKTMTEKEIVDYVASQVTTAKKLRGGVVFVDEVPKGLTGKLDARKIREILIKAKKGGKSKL
Procedure, shortened: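 Inhibition of purified Photinus luciferase is measured by luminescence. Substrate levels (D-luciferin, ATP) sit at their KM values. Each compound is tested in a concentration series.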

[5] = qHTS assay to identify small molecule agonists of the constitutive androstane receptor (CAR) signaling pathway - cell viability counter screen (AID 1224836); also: series mostly up to about 92 µM; nearly all actives have a fitted effect of over 45% in size
Procedure, shortened: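 HepG2 cells stably carrying hCAR and a CYP2B6-2.2kb reporter; 15-concentration compounds plus PK11195 (final 0.75 uM), 23 hr at 37 C/5% CO2. Viability read by CellTiter-Fluor fluorescence.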

[6] = qHTS assay to identify small molecule antagonists of the constitutive androstane receptor (CAR) signaling pathway - cell viability counter screen (AID 1224837); also: series mostly up to about 92 µM; nearly all actives have a fitted effect of over 45% in size
Procedure, shortened: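 Using CellTiter-Fluor, viability is scored in HepG2 cells stably carrying hCAR and a 2.2kb CYP2B6 reporter after 23 hr compound exposure across 15 concentrations, with CITCO present at 50 nM.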

[7] = target: Nuclear receptor subfamily 1 group I member 3 (Homo sapiens) (UniProt Q14994); assay: qHTS assay to identify small molecule antagonists of the constitutive androstane receptor (CAR) signaling pathway (AID 1224838);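 also: HepG2 cells stably expressing hCAR with CYP2B6 luciferase reporter stimulated by CITCO; nearly all actives have a fitted effect of over 40% in size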
Chain of Nuclear receptor subfamily 1 group I member 3 (Homo sapiens) (Q14994 whole entry, looked up): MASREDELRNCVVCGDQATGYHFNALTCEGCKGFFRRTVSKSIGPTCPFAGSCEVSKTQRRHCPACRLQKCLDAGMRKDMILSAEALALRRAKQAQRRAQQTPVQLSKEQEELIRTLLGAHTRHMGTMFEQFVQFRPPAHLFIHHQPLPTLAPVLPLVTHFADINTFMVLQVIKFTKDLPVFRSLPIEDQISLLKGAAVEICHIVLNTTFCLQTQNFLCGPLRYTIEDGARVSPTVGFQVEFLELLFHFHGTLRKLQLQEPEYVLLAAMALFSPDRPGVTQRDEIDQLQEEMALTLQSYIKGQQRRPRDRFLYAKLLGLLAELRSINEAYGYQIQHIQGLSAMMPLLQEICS
Procedure, shortened: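 Reporter luminescence was quantified after 24 h exposure of hCAR/CYP2B6-2.2kb double-stable HepG2 cells to compounds at 15 concentrations in the presence of 50 nM CITCO final.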

[8] = qHTS assay to identify small molecule antagonists of the estrogen related receptor signaling pathway with the pleiotropic PPARgamma coactivator (PGC) from Tox21 10K library - cell viability counter screen (AID 1224840; active = well fitted cell-killing curve with a large enough effect in the repeat runs, not every such curve was filed as active; also: nearly all actives have a fitted effect of over 40% in size)
Procedure, shortened: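 Here the PGC/ERR cells serve as a cytotoxicity control: they are exposed to compounds for 17.5 hours at 37 C, and live-cell signal is quantified using CellTiter-Fluor fluorescence.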

[9] = target: Thyrotropin receptor (Homo sapiens) (UniProt P16473); assay: qHTS assay to identify small molecule agonists of the thyroid stimulating hormone receptor (TSHR) signaling pathway (AID 1224843; calls by dose curve; also: nearly all actives have a fitted effect of over 45% in size)
Chain of Thyrotropin receptor (Homo sapiens) (P16473 whole entry, looked up): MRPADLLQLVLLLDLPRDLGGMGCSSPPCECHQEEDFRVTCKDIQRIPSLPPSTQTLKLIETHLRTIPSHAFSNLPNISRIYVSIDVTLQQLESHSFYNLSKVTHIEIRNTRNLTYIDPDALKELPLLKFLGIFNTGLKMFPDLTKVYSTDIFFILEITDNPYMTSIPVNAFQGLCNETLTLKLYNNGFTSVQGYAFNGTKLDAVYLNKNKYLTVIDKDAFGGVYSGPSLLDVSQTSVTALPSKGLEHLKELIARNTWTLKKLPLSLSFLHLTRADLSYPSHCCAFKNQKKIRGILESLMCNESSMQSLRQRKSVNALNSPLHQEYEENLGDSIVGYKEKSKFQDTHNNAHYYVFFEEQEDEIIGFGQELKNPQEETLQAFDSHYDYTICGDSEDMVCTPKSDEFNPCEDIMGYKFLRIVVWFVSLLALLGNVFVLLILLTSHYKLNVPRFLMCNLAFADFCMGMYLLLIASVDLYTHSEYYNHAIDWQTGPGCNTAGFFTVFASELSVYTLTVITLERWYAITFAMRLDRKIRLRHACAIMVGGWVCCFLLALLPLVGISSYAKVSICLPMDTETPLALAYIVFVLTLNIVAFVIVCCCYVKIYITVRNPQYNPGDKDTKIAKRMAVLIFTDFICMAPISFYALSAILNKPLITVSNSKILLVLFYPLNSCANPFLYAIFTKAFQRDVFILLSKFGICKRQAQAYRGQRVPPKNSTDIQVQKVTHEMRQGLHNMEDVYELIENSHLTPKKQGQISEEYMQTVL
Procedure, shortened: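 Screening of the Tox21 10K collection used HEK293 cells engineered with TSHR at 800 cells per well. After a 30-min room-temperature compound exposure, HTRF cAMP reagents were added and fluorescence recorded 1 h later.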

[10] = qHTS assay to identify small molecule agonists of the hypoxia (HIF-1) signaling pathway - cell viability counter screen (AID 1224844; calls by dose curve; also: nearly all actives have a fitted effect of over 50% in size)
Procedure, shortened: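 Multiplexed with the HRE beta-lactamase assay, this viability read used CellTiter-Glo luminescence (30 min, RT) on HRE-bla ME-180 cells treated 17 hrs with compounds in 0.5% dialyzed FBS medium.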

[11] = qHTS assay to identify small molecule agonists of H2AX (AID 1224845; active = well fitted activation curve with a large enough effect in the signal ratio in the repeat runs, not every such curve was filed as active; the % refers to the signal ratio)
Procedure, shortened: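 Phospho-H2AX Ser139 measured by HTRF (ex 320 nm; em 665 and 620 nm) after 24 hr antibody incubation. Compounds, 15 concentrations, 0.76% DMSO, were applied to CHO-K1 cells for 3hr at 37C before lysis.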

[12] = target: Nuclear receptor subfamily 1 group I member 3 (Homo sapiens) (UniProt Q14994); assay: qHTS assay to identify small molecule agonists of the constitutive androstane receptor (CAR) signaling pathway (AID 1224839); also: nearly all actives have a fitted effect of over 15% in size; also: potency is read from the fitted curve at half-maximal effect;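 as to activation: HepG2 cells stably carrying human CAR and a CYP2B6 luciferase reporter; series mostly up to about 92 µM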
Procedure, shortened: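 HepG2 cells stably co-transfected with hCAR and a CYP2B6-2.2kb luciferase reporter; compounds at 15 concentrations with 0.75 uM PK11195 present. After 24 hr at 37 C, luciferase read by ONE-Glo luminescence.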

[13] = qHTS assay to identify small molecule antagonists of the estrogen related receptor signaling pathway with the pleiotropic PPARgamma coactivator (PGC) from Tox21 10K library (AID 1224841; call rule not given here; also: series mostly up to about 92 µM; actives are mostly falling curves and most rising ones were filed inactive; nearly all actives have a fitted effect of over 50% in size)
Procedure, shortened: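 Each well held 2,000 PGC/ERR cells, pre-incubated six hours (37 C, 5% CO2). Test substances in DMSO were added by pin tool and left for 18 h at 37 C before luciferase detection by One-Glo.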

[14] = qHTS assay to identify small molecule agonists of the estrogen related receptor signaling pathway with the pleiotropic PPARgamma coactivator (PGC) from Tox21 10K library (AID 1224842); also: nearly all actives have a fitted effect of over 15% in size
Procedure, shortened: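 Luminescence from One-Glo (30 min, room temperature) measured after PGC/ERR cells had 18 h at 37 C with pinned compound (23 nL in DMSO). Cells had been seeded at 2,000 per well and pre-incubated 6 h.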

[15] = qHTS assay to identify small molecule agonists of the retinoic acid receptor (RAR) signaling pathway (AID 1159553); also: potency is read from the fitted curve at half-maximal effect
Procedure, shortened: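 Activation of retinol signaling was monitored via a RARE luciferase reporter in C3RL4 cells. After 6 hr compound treatment at 37 C, detection reagent was added for 30 min at room temperature before luminescence reading.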

| SMILES | outcome [1] | Potency [2] | Potency [3] | Potency [4] | outcome [5] | outcome [6] | Potency [7] | outcome [8] | Potency [9] | Potency [10] | Potency [11] | Potency [12] | Potency [13] | Potency [14] | Potency [15] |
| --- | --- | --- | --- | --- | --- | --- | --- | --- | --- | --- | --- | --- | --- | --- | --- |
| CNC(=O)Nc1ccc(Cl)c(Cl)c1 | inactive | inactive | inactive | 56.4 µM (active) | inactive | inactive | inactive | inactive | inactive | inactive | inactive | – | – | – | – |
| CCOC(=O)CCC(=O)OCC | inactive | inactive | inactive | inactive | inactive | inactive | inactive | – | inactive | inactive | inactive | inactive | inactive | inactive | – |
| COC(=O)C1=C(C)NC(C)=C(C(=O)OC(C)C)C1c1cccc2nonc12 (centres undefined) | inactive | 21.1 µM (active) | – | inactive | inactive | inactive | inactive | – | inactive | inactive | inactive | – | inactive | inactive | inactive |
| CN(C)CCCCCCN(C)C | inactive | inactive | inactive | – | inactive | inactive | inactive | inactive | inactive | inactive | inactive | inactive | inactive | inactive | inactive |
| Nc1ccccn1 | inactive | inactive | inactive | – | inactive | inactive | inactive | inactive | – | inactive | inactive | inactive | – | – | inactive |
| CCC(C)(CN(C)C)OC(=O)c1ccccc1 (centres undefined) | inactive | inactive | inactive | – | inactive | inactive | – | inactive | – | inactive | inactive | – | – | – | inactive |
| C=C(C)C(=O)OCCOCCOCCOCCOC(=O)C(=C)C | inactive | inactive | inactive | inactive | inactive | inactive | inactive | – | inactive | inactive | – | inactive | – | – | – |
| O=Cc1cccc(Br)c1 | inactive | inactive | inactive | inactive | inactive | inactive | inactive | inactive | inactive | inactive | inactive | inactive | inactive | inactive | – |
| COCCOC[C@H](CC1(C(=O)NC2CCC(C(=O)O)CC2)CCCC1)C(=O)Oc1ccc2c(c1)CCC2 (some centres undefined) | inactive | inactive | – | inactive | inactive | inactive | inactive | inactive | – | inactive | inactive | inactive | inactive | inactive | inactive |
| CCN1CCOCC1 | inactive | inactive | inactive | – | inactive | inactive | inactive | inactive | – | inactive | inactive | inactive | – | – | inactive |
| O=C1CCCCCCCCCCCCCCO1 | inactive | inactive | inactive | inactive | inactive | inactive | – | inactive | – | inactive | inactive | – | – | – | inactive |
| CC(C)COC(=O)c1ccc(N)cc1 | inactive | inactive | inactive | – | inactive | inactive | inactive | inactive | inactive | inactive | inactive | – | inactive | – | 18.8 µM (active) |
| O=C(c1ccccc1O)c1ccccc1O | inactive | inactive | – | – | inactive | inactive | inactive | inactive | inactive | inactive | – | inactive | – | – | inactive |
| CCCCOCCOC(=O)CCCCCCCCC(=O)OCCOCCCC | inactive | inactive | inactive | inactive | inactive | inactive | inactive | – | inactive | inactive | inactive | inactive | inactive | inactive | – |
| c1ccc(CCc2ccccc2)cc1 | inactive | inactive | inactive | – | inactive | inactive | inactive | inactive | – | inactive | inactive | inactive | inactive | inactive | inactive |
| COC(=O)Nc1ccc(Cl)c(Cl)c1 | inactive | inactive | inactive | – | inactive | inactive | inactive | – | inactive | inactive | inactive | 60.8 µM (active) | – | – | inactive |
| Cc1ccc(C(=O)c2ccccc2)cc1 | inactive | inactive | inactive | 31.7 µM (active) | inactive | inactive | inactive | inactive | – | inactive | inactive | – | – | – | – |
| CC1=NN(c2cc(S(=O)(=O)O)ccc2Cl)C(=O)C1N=Nc1ccccc1 (centres undefined) | inactive | inactive | 48.6 µM (active) | – | – | – | inactive | – | inactive | inactive | – | inactive | – | – | 68.6 µM (active) |
| CC(N)C12CC3CC(CC(C3)C1)C2 (centres undefined) | inactive | inactive | inactive | inactive | – | inactive | – | inactive | inactive | inactive | inactive | – | – | – | inactive |
| CC(=O)Nc1ccc(OCC(O)CNC(C)C)cc1 (centres undefined) | inactive | inactive | inactive | inactive | inactive | inactive | inactive | inactive | inactive | inactive | inactive | inactive | – | – | – |
| CC(C)=CCC/C(C)=C/C#N | inactive | inactive | inactive | inactive | inactive | inactive | inactive | inactive | inactive | inactive | inactive | inactive | – | – | – |
